Screens deposited in PubChem by Broad Institute.
ERAP1 HTS inh: human ERAP1 aminopeptidase inhibitors, primary screen, biochemical, single point, plate reader; inhibition, % at 10.7 µM; actives 0.15% (n = 340,000); recombinant ERAP1, Leu-AMC fluorescence, 60 min; AID 652197, 2013; Endoplasmic reticulum aminopeptidase 1 (Homo sapiens), Q9NZ08;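 active = mean replicate inhibition of at least 30%, or all replicates individually reaching that 30% level; inactive = mean below 30% and not every replicate reaching it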
Target sequence (Q9NZ08 whole entry, looked up): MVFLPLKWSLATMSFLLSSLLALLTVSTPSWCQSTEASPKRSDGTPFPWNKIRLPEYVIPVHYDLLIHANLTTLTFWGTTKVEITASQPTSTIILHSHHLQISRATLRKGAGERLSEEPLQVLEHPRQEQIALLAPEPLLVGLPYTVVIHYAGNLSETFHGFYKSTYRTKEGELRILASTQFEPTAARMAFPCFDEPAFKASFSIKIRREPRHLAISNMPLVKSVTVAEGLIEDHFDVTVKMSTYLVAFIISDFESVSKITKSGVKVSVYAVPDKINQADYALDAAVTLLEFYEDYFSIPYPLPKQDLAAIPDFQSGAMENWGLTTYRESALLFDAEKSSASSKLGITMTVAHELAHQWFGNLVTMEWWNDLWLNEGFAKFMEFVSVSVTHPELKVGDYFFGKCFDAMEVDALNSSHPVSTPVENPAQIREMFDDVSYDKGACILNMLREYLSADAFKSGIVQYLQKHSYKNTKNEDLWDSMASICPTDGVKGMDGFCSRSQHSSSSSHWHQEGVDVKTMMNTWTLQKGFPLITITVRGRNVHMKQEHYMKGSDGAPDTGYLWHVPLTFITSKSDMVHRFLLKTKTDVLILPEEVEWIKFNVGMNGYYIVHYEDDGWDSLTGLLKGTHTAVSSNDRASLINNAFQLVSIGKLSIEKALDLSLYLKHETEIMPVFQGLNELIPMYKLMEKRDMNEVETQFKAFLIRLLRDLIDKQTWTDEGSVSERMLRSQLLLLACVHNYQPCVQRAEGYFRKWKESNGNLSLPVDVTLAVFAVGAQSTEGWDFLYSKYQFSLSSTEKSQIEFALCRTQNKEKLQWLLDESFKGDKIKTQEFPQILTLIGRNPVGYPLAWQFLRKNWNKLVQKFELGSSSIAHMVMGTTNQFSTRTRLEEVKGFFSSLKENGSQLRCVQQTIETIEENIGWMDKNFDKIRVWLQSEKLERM
CFTR F508del cor: F508del CFTR correction, initial screen, CFBE line, single point; actives 0.36% (n = 350,000); activity (quench increase), % at 7.58 µM; CFBE cells, YFP halide quenching; stimulated with forskolin plus potentiator P3; % fluorescence drop versus neutral controls;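 active = mean added fluorescence quench of at least 8% versus neutral control, with both replicates also reaching 8%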;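 also: cells transiently co-express mutant CFTR-F508del with the halide-sensitive YFP; corrector assay measuring rescue of mutant channel to the surface after 24 h compound exposure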
PvdQ inh: P. aeruginosa PvdQ acylase inhibitors, primary screen, biochemical, fluorescence, plate reader and imaging, single point | PvdQ acylase [Pseudomonas aeruginosa LESB58] | purified PvdQ acylase | inhibition, % at 10 µM | actives 0.063% (n = 340,000); in the data active = inhibition above about 30%, passing the limit was not always enough
Ecoli rRNA inh: reduced GFP signal of wild-type E. coli, primary screen, bacterial rRNA inhibitor project, GFP/RFP fluorescence, OD600, single point | E. coli WT GFP vs humanized-ribosome RFP mutants, 24 h; hits give low values; DMSO median 0, no signal -100 | actives 1.6% (n = 350,000) | GFP signal change (wild-type ribosome), % (test concentration not listed);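 active = significant combined selectivity score with lowered wild-type GFP, culture density cut under 30%, mutant RFP and density less affected; inactive = any of these conditions unmet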
ARNT-TACC3 inh: disruptors of ARNT/TACC3 protein interaction, primary screen, biochemical, AlphaScreen, single concentration; Transforming acidic coiled-coil-containing protein 3 (Homo sapiens), Q9Y6A5; AlphaScreen His-ARNT PAS-B/GST-TACC3 binding, luminescence; TACC3 fragment carries E629A point mutation; inhibition, % at 9.99 µM; actives 0.66% (n = 390,000); AID 623870, 2012;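 active = mean inhibition of replicates at least 50% and at least half of replicates each reaching 50%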
Of the large screens only hits and unclear results are named; the others gave an inactive call. This is a sample that favours compounds with a hit; in the whole collection about 2.1% have one here.

CC(=O)Nc1nc2ccccc2n1Cc1ccccc1Cl	Ecoli rRNA inh -23
CCCNC(=O)Nc1ccc2c(c1)C(=O)N(C)C[C@H](OC)[C@H](C)CN(Cc1ccncc1)[C@@H](C)CO2	none (no result: ERAP1 HTS inh, PvdQ inh)
COc1ccc(N2CCN(C(=O)c3ccc(Br)cc3)CC2)c([N+](=O)[O-])c1	Ecoli rRNA inh -24
COc1ccc(NC(=O)CSCC(=O)Nc2ccc(C)c(S(=O)(=O)N3CCCCCC3)c2)cc1	Ecoli rRNA inh -35
Cc1ccc(-n2cc(-c3ccccc3)c3c(N4CCOCC4)ncnc32)cc1	CFTR F508del cor 8.2
Cc1ccc(S(=O)(=O)N2CCCCC2)cc1NC(=O)COC(=O)C1CC2C=CC1C2 (stereo not given)	none (no result: ERAP1 HTS inh, CFTR F508del cor, Ecoli rRNA inh)
FC(F)Sc1ccc(-n2cc(-c3ccccc3)[n+]3c2CCC3)cc1	none (no result: ERAP1 HTS inh, CFTR F508del cor, Ecoli rRNA inh)
CCCNC(=O)N1[C@@H](C#N)[C@H](c2ccc(C#Cc3ccc(F)cc3)cc2)[C@@H]1CO	none (no result: PvdQ inh)
COc1ccc(OC)c(NC(=O)COC(=O)Cc2ccc(-c3ccccc3)cc2)c1	none (no result: ERAP1 HTS inh, CFTR F508del cor, Ecoli rRNA inh)
O=C1CN(C(=O)c2ccccc2F)c2ccccc2N1	none (no result: ERAP1 HTS inh, CFTR F508del cor, Ecoli rRNA inh)
O=C(Cn1cnc([N+](=O)[O-])n1)N/N=C/c1cccc2ccccc12	none (no result: ARNT-TACC3 inh)
C[C@@H]1CN([C@@H](C)CO)C(=O)c2cc(NC(=O)CCCCCC(=O)Nc3ccccc3N)ccc2O[C@H]1CN(C)Cc1ccc2c(c1)OCO2	none (no result: PvdQ inh, ARNT-TACC3 inh)
CC1=CC(C)(C)[N+](C)=CN1c1ccccc1	ERAP1 HTS inh 51
Cc1noc(C)c1CCC(=O)NC1CCCN(Cc2ccc(CC(C)C)cc2)C1 (stereo not given)	none
C[C@H](CO)N1C[C@H](C)[C@H](CN(C)C(=O)NC2CCCC2)Oc2cc(C#Cc3ccc(F)cc3)ccc2S1(=O)=O	CFTR F508del cor 9.7 (no result: PvdQ inh)
C[C@H]1CN([C@@H](C)CO)S(=O)(=O)c2ccc(-c3ccc(C#N)cc3)cc2O[C@@H]1CN(C)Cc1ccccn1	CFTR F508del cor 12 (no result: ERAP1 HTS inh, PvdQ inh)
Oc1ccc(Br)cc1-c1cc(-c2ccccc2)n[nH]1	none (no result: ERAP1 HTS inh, CFTR F508del cor, Ecoli rRNA inh)
C/C(=N\NC(=O)c1cc(-c2ccc(C)s2)[nH]n1)c1ccncc1	Ecoli rRNA inh -15 (no result: ARNT-TACC3 inh)
COc1ccc(NC(=S)Nc2ccc3cn[nH]c3c2)cc1	none (no result: ERAP1 HTS inh)
Cn1c(CSCc2ccc(Cl)cc2)n[nH]c1=S	Ecoli rRNA inh -23.2
C[C@H]1CN([C@@H](C)CO)S(=O)(=O)c2ccc(C#Cc3ccc(F)cc3)cc2O[C@H]1CN(C)C(=O)NC1CCCC1	CFTR F508del cor 8.6 (no result: PvdQ inh)
Cn1c(-[n+]2c(-c3ccccc3)cc(-c3ccccc3)cc2-c2ccccc2)nc2c([N+](=O)[O-])cccc21	Ecoli rRNA inh -22 (no result: CFTR F508del cor)
N#Cc1ccc(NC(=O)Nc2ccc(Oc3ccc(NC(=O)Nc4ccc(C#N)cc4)cc3)cc2)cc1	Ecoli rRNA inh -28
CC(=NNc1nc2ccccc2o1)c1cc2ccccc2cn1	Ecoli rRNA inh -21.8
COc1cccc(-c2ccc3c(c2)O[C@@H](CN(C)C(=O)c2ccccc2F)[C@@H](C)CN([C@@H](C)CO)S3(=O)=O)c1	none (no result: PvdQ inh)
COc1ccc(Cc2nnc(N/N=C/c3ccc(O)cc3O)[nH]c2=O)cc1OC	ARNT-TACC3 inh 62 (no result: CFTR F508del cor)
c1ccc(Cn2c(-c3ccccc3)c[n+]3c2SCCC3)cc1	Ecoli rRNA inh -45
COc1cc(/C=C2/C(=O)N(c3ccc(C(=O)O)cc3)N=C2C)cc(OC)c1O	ARNT-TACC3 inh 12
COc1ccc(N2CCN(C(=O)c3ccccc3)CC2)c([N+](=O)[O-])c1	Ecoli rRNA inh -23
Cc1ccc(NCCC(=O)c2cccs2)cc1Cl	none (no result: ERAP1 HTS inh, CFTR F508del cor, Ecoli rRNA inh)
Nc1nc2c(s1)CCc1ccccc1-2	none
On1ccccc1=S	ARNT-TACC3 inh active (no result: Ecoli rRNA inh)
S=c1[nH]nc(-c2ccc(Br)cc2)n1-c1ccc2c(c1)OCCO2	Ecoli rRNA inh -14
CN(CC(=O)NC(=O)NCc1ccccc1)Cc1ccc(Cl)cc1	none (no result: ERAP1 HTS inh, CFTR F508del cor, Ecoli rRNA inh)
CCS(=O)(=O)N1CC(=O)N2[C@H](C1)[C@@H](c1ccc(C#CCC(C)C)cc1)[C@@H]2CO	CFTR F508del cor 10 (no result: PvdQ inh, ARNT-TACC3 inh)
CCc1ccc(NC(=S)Nc2ccc3cn[nH]c3c2)cc1	Ecoli rRNA inh -21
O=C1CSC(=S)N1/N=C/c1cccnc1	ARNT-TACC3 inh 39
NNC(=O)CSc1cccc2cccnc12	ARNT-TACC3 inh 48 (no result: ERAP1 HTS inh, CFTR F508del cor, Ecoli rRNA inh)
O=C(C[C@H]1CC[C@H](NC(=O)Nc2cc(F)ccc2F)[C@H](CO)O1)NCc1ccccn1	none (no result: PvdQ inh)
COc1cccc(S(=O)(=O)N[C@@H]2CC[C@H](CC(=O)NCc3ccc(F)cc3)O[C@@H]2CO)c1	none (no result: PvdQ inh)
O=C(C1CC1)N1CC[C@@H]2[C@@H](CO)Nc3ccc(-c4cccc(F)c4)cc3[C@@H]21	none (no result: ERAP1 HTS inh, PvdQ inh)
O=C(Nc1ccccc1C(=O)N/N=C/c1ccc(O)cc1)c1ccccc1	Ecoli rRNA inh -30
COc1ccc(NC(=O)Nc2ccc3c(c2)C(=O)N([C@@H](C)CO)C[C@@H](C)[C@@H](CN(C)C(=O)CCC(F)(F)F)OCCCC[C@@H](C)O3)cc1	none (no result: ERAP1 HTS inh, PvdQ inh)
Cc1ccc(NC(=O)COC(=O)C2CC3C=CC2C3)cc1S(=O)(=O)N1CCCCC1 (stereo not given)	Ecoli rRNA inh -26
CCN(CC)CC(=O)Nc1cccc(S(=O)(=O)N2CCCC2)c1	none (no result: ERAP1 HTS inh)
CCCCCCCCCCCCCCCC[n+]1ccc(/C=N/O)cc1	Ecoli rRNA inh -37 (no result: CFTR F508del cor)
Oc1c(I)cc(Cl)c2cccnc12	none (no result: Ecoli rRNA inh)
CN(CC(=O)NC(=O)NCc1ccccc1)Cc1cccc(Cl)c1Cl	Ecoli rRNA inh -38
COc1ccc(C(=O)c2cc([N+](=O)[O-])ccc2N2CCCC2)cc1	none (no result: ERAP1 HTS inh, CFTR F508del cor, Ecoli rRNA inh)
Cc1cccc2nc(CSc3ccccc3N)cn12	none (no result: ERAP1 HTS inh, CFTR F508del cor, Ecoli rRNA inh)
CC(C)CC#Cc1ccc2c(c1)O[C@@H](CN(C)C(=O)C1CCOCC1)[C@@H](C)CN([C@@H](C)CO)S2(=O)=O	none (no result: PvdQ inh)
OCCN(CC#CCn1c2ccccc2c2ccccc21)CCO	Ecoli rRNA inh -29
O=C(C[C@H]1C[C@@H]2c3cc(NC(=O)CC4CC4)ccc3O[C@@H]2[C@@H](CO)O1)NCc1cccc(F)c1	ARNT-TACC3 inh active (no result: PvdQ inh)
CCOc1ccc(NC(=O)C(CC)n2nc(C)c3c(C)n(-c4ccccc4)nc3c2=O)cc1 (stereo not given)	Ecoli rRNA inh -23
CC(=O)c1ccc(N2CCN(C(=O)C3CCCN(c4ncnc5c4nc4n5CCCCC4)C3)CC2)cc1 (stereo not given)	none (no result: ARNT-TACC3 inh)
O=C(CSc1nc2ccccc2[nH]1)Nc1ccc(F)c(F)c1	none (no result: ERAP1 HTS inh, CFTR F508del cor, Ecoli rRNA inh)
